Results filed as inconclusive are left out. Active and inactive are the calls of the source. Unless noted, calls come from the whole dose curve; as a rule, active = well fitted curve in the direction sought with a large enough effect; inconclusive = small, poorly fitted or top-dose-only effect, or another doubt; inactive = no such curve, though single readings can be large; an effect the other way counts as inactive or inconclusive.

The values that follow come from PubChem BioAssay (NCATS).

The target of assay [1] is Cytochrome P450 2D6 (Homo sapiens) (UniProt P10635). The experiment in a line: qHTS Assay for Inhibitors and Substrates of Cytochrome P450 2D6 (AID 891). Note: potency is the fitted concentration of half-maximal effect; nearly all actives have a fitted effect of over 60% in size. In outline: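 Human CYP2D6 (5 nM) with 30 uM Luciferin-ME EGE (at Km) in 100 mM KPO4, compound preincubated 10 min, then NADPH regeneration system for 60 min at room temperature. Luciferin read by luminescence; normalized to 1.43 uM quinidine.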
A general note: In qHTS, concentration-response curves come from the screen itself.

Assay [2] can be described thus: Confirmation and Secondary Assay for Modulators of Hemoglobin Beta Chain Splicing at IVS2 654 locus (AID 910).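 Note: HeLa cells stably carrying EGFP split by mutant beta-globin IVS2-654 intron; per-well total GFP intensity by laser scanning cytometry after 2-day treatment; % of control where 0% means no effect.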 Summed up: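 Readout: per-well total peak green fluorescence (488 nm ex, 500–520 nm em) from objects 5–250 µm, reflecting correct splicing of an EGFP-654 reporter. Compounds were applied for 2 days at 37 °C to overnight-plated HeLa EGFP-654 cells; controls were DMSO and 500 nM IVS2-654 PNA.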

Assay [3] is described as follows: NCATS anti-infectives library activity on HEK293 viability as a counter-qHTS vs the C. elegans viability qHTS (AID 1745854).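 Note: HEK293 cells exposed to compounds for 24 hr before the viability read; % is set by controls: 0 for no effect and ±100 for the full control effect.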 Summed up:
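Compounds were acoustically plated (several concentrations, 1:5, final up to 41.7 uM), then 1500 HEK293 cells added per well and incubated 24 hr at 37C, 5% CO2. CellTiter-Glo was added and luminescence read after 10 min.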

Assay [4] can be described thus: NCATS anti-infectives library activity on the primary C. elegans qHTS viability assay (AID 1745855; calls by dose curve; note: potency is the fitted concentration of half-maximal effect). The settings on record: C. elegans worm area imaging, day 7. Summed up: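 Viability read-out is GFP fluorescence of PE254-GFP-FLuc C. elegans, measured by laser cytometry (488 nm) at day 0, 3 and 7. Ten L1 worms per well were incubated 7 days at 21 °C with compounds and bacterial capsules in S medium.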

Assay [5] can be described thus: qHTS Assay for Identification of Small Molecule Agonists for Hypoxia Response Element Signaling Pathway (AID 914; active = well fitted activation curve with a large enough effect in the signal ratio, with a control signal flat, not every such curve was filed as active; the % refers to the signal ratio; note: % of control where 0% means no effect). Conditions: ME-180 (cervical carcinoma) HRE-bla reporter, beta-lactamase ratio, CoCl2, 17 h; activation: stronger effect = higher value. Summed up: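 Read-out: CCF4 FRET ratio of 460nm to 530nm emission (excitation 405nm) after 2.5 hours at room temperature, taken from HRE-bla ME-180 cells that had been exposed to compound and EC50 CoCl2 for 17 hours.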

Assay [6] addresses Rap guanine nucleotide exchange factor 4 (Homo sapiens) (UniProt Q8WZA2). In words: Confirmatory qHTS for antagonist of cAMP-regulated guanine nucleotide exchange factor 4 (EPAC2) (AID 1645885). For activity change, negative = inhibition: % is set by controls: 0 for no effect and ±100 for the full control effect. Note: nearly all actives have a fitted effect of over 25% in size. Note: potency is the fitted concentration of half-maximal effect.
Assay [7] is described as follows: Confirmation and Secondary Assay for Modulators of Hemoglobin Beta Chain Splicing at IVS2 705 locus (AID 930).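 Note: HeLa cells stably expressing the EGFP-705 splicing reporter; GFP fluorescence per well restored by corrected splicing of the IVS2-705 intron in EGFP; % of control where 0% means no effect.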 Summed up: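 HeLa EGFP-705 reporter; 500 cells/well, o/n 37C 5% CO2; cpd 2 d; 488 ex/500-520 em laser scan; total peak GFP intensity/well. Ref: 500 nM […] antisense PNA.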
The target of assay [8] is Rap guanine nucleotide exchange factor 3 (Homo sapiens) (UniProt O95398). The experiment in a line: Confirmatory qHTS for antagonist of cAMP-regulated guanine nucleotide exchange factor 3 (EPAC1) (AID 1645880).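 Note: plate controls were DMSO only for no effect and full effect of the ATA control for full effect; nearly all actives have a fitted effect of over 55% in size.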 In outline: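 Nucleotide exchange uses 100 nM EPAC1, 250 nM RAP1B-BODIPY-GDP and 50 uM GDP, with compounds in a concentration-titration series. After 5 min at room temperature, fluorescence (480 nm ex/540 nm em) is read every 5 min for 30 min. Data are normalized to control ATA and DMSO.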

The target of assay [9] is Catechol O-methyltransferase (Homo sapiens) (UniProt P21964). In words: Confirmatory Screen for Target Class Profiling of Small Molecule Inhibitors of Methyltransferases (AID 1745852). For activity change, negative = inhibition: % is set by controls: 0 for no effect and ±100 for the full control effect. Conditions: MTase-Glo luminescence, SAH detection, recombinant enzyme; measured here: COMT max response; stronger effect = lower value.
Assay [10] deals with Guanidinoacetate N-methyltransferase (Homo sapiens) (UniProt Q14353). The description is as above. The settings on record: MTase-Glo luminescence, SAH detection, recombinant enzyme; at 57.3 µM (top of the series).
The target of assay [11] is Nicotinamide N-methyltransferase (Homo sapiens) (UniProt P40261). The description is as above. The settings on record: MTase-Glo luminescence, SAH detection, recombinant enzyme; measured here: NNMT max response; stronger effect = lower value.
Assay [12] concerns the target Phenylethanolamine N-methyltransferase (Homo sapiens) (UniProt P11086). Described as above. Conditions: MTase-Glo luminescence, SAH detection, recombinant enzyme; measured here: PNMT max response; stronger effect = lower value.

Rap guanine nucleotide exchange factor 4 (Homo sapiens), sequence (Q8WZA2 whole entry, looked up): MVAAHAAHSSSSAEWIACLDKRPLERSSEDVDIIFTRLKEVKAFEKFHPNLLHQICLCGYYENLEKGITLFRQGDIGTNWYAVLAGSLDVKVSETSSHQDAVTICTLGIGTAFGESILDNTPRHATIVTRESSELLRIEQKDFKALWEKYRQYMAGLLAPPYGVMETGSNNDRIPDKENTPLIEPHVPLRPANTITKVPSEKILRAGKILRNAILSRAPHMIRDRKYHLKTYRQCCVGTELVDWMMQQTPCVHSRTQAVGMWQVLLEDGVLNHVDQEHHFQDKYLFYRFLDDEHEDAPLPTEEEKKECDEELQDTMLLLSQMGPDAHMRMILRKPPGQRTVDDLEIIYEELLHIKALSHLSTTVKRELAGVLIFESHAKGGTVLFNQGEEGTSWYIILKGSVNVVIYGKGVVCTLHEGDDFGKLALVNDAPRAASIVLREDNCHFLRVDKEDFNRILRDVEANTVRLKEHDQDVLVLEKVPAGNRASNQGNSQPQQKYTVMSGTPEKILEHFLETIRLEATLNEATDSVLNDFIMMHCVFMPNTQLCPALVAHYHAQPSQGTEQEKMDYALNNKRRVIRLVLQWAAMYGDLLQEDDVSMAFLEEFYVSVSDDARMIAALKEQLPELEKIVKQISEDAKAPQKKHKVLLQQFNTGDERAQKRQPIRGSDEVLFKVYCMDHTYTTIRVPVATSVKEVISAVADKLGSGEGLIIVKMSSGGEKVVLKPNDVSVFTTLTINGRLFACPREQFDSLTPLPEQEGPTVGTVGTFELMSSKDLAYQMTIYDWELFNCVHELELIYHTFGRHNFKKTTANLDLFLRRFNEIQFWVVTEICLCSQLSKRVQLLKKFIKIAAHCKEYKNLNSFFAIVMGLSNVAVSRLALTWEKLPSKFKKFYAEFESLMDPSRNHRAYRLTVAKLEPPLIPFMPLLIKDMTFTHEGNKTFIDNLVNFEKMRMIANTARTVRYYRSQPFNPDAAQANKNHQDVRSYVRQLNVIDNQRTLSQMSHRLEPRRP
Cytochrome P450 2D6 (Homo sapiens), sequence (P10635 whole entry, looked up): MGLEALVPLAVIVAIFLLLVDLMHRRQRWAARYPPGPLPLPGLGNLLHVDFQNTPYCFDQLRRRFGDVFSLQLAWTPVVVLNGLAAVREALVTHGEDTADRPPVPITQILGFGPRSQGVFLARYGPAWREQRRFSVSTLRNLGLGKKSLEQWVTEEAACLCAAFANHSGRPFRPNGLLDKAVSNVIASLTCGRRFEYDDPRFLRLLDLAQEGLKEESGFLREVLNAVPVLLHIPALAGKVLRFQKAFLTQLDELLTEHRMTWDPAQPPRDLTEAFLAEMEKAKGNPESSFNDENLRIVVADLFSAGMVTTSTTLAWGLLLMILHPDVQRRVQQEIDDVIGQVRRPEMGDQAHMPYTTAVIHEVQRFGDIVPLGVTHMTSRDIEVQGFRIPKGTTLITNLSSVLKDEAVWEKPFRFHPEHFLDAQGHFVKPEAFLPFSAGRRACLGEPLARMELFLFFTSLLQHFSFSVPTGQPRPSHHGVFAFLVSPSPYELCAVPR
Nicotinamide N-methyltransferase (Homo sapiens), sequence (P40261 whole entry, looked up): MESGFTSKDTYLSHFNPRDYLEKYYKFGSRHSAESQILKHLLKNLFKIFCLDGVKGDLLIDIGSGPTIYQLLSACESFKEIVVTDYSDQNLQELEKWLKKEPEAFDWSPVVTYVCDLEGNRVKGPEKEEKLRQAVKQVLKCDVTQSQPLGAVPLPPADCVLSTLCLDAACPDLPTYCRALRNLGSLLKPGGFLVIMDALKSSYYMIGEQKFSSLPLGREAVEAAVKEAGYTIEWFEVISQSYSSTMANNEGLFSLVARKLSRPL
Phenylethanolamine N-methyltransferase (Homo sapiens), sequence (P11086 whole entry, looked up): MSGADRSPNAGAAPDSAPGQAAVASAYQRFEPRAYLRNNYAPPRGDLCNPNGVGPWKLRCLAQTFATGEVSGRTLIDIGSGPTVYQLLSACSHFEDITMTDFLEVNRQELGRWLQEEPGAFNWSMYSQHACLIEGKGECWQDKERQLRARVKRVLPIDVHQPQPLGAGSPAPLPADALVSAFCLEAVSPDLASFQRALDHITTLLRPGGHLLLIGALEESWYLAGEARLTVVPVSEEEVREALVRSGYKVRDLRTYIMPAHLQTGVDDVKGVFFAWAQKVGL
Rap guanine nucleotide exchange factor 3 (Homo sapiens), sequence (O95398 whole entry, looked up): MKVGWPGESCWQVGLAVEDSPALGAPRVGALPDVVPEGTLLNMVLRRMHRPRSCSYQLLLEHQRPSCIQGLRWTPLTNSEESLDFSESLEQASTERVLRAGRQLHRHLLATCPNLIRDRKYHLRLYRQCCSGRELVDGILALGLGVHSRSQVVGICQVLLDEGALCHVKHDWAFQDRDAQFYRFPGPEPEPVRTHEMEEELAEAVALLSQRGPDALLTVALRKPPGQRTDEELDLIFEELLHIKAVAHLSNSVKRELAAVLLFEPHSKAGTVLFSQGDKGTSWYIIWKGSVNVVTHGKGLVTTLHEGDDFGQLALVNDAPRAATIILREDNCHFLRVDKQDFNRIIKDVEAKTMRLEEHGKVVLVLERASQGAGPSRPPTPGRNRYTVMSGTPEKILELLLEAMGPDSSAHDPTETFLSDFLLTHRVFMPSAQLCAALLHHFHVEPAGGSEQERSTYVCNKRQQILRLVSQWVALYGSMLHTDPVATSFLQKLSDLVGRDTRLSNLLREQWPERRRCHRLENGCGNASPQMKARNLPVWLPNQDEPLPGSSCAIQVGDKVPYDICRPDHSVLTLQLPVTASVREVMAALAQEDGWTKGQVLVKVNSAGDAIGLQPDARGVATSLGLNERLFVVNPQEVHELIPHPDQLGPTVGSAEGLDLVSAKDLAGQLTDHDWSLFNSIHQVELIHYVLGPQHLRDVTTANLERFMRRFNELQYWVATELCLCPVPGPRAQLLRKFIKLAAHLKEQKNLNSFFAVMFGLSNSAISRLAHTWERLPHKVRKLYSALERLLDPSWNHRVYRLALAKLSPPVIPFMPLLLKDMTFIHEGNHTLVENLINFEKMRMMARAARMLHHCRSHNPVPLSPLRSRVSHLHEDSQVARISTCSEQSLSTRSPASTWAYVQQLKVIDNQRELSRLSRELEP
Catechol O-methyltransferase (Homo sapiens), sequence (P21964 whole entry, looked up): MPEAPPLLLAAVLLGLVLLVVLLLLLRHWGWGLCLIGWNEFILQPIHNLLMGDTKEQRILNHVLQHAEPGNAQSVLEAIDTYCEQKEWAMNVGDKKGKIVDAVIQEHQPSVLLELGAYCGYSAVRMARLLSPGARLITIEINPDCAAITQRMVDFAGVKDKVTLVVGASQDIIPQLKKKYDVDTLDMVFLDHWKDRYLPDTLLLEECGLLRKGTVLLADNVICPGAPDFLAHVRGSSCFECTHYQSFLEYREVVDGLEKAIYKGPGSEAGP

For the molecule `COc1c(O)cc2oc3cc(O)c(CC=C(C)C)c(O)c3c(=O)c2c1CC=C(C)C`, the Potency in assay [1] was 31.6 µM (active); in assay [4] it was 6.48 µM (active). In addition, the Potency entry in assay [2] was “inactive”. For the same molecule, the outcome in assay [3] was “inactive”.

For `COc1ccc(CNc2ccnc(-c3cccc(C#N)c3)n2)c(OC)c1`, in assay [5], the activation is -5.53% (inactive).

On to `COc1ccc(CNc2nc(-c3ccc4c(c3)OCO4)nc3ccccc23)c(OC)c1`, for which the Potency result in [6] is “inactive”.

`COc1ccc(-c2nc3cnc(Nc4cccc(OC)c4)nc3n(Cc3cccs3)c2=O)cc1`: the Potency in [6] was 44.1 µM (active).

For the molecule `CN(C)c1ncnc2ccc(-c3ccccc3C(F)(F)F)cc12`, the Potency in [6] is 44.1 µM (active).

For the molecule `c1ccc(CNc2ccnc(-c3ccc4c(c3)OCO4)n2)cc1`, the Potency in [1] was 1.58 µM (active). The Potency entry in assay [2], in assay [8] and in [6] was “inactive” throughout. Besides, the outcome in assay [7] was “inactive”.

With `COc1ccccc1-c1ccc2ncnc(N(C)Cc3ccco3)c2c1`, the Potency in [6] is 39.3 µM (active).

For the molecule `COc1ccc(C(=O)N2CCC3(CCN(Cc4cc(C(F)(F)F)cc(C(F)(F)F)c4)CC3)CC2)cc1`, in assay [6], the Potency was 35 µM (active).

As to `O=C(CCCCCN1C(=O)c2cccc3cccc(c23)C1=O)NO`, the activity in assay [9] was 0.323%; in assay [11], -12.3%; in assay [12], -6.54%. Moreover, the activity change, negative = inhibition in assay [10] is 0.722%.

In the case of `COc1ccc(C(=O)N2CCC[C@@]3(CCN(Cc4cc(C(F)(F)F)cc(C(F)(F)F)c4)C3)C2)cc1`, the Potency in assay [6] is 55.5 µM (active).

In the case of `COc1cccc(Cn2c(=O)c(-c3ccc(Cl)cc3)nc3cnc(N4CCNCC4)nc32)c1`, in [6], the Potency was 39.3 µM (active).

As for `COc1ccc(CNc2ncncc2-c2ccccc2C(F)(F)F)c(OC)c1`, the Potency in [1] is 0.398 µM (active).

Regarding `COc1ccc(Oc2ncc3ncc(=O)n(C4CC4)c3n2)cc1`, the activation in assay [5] was -9.06% (inactive).

On to `CCNc1ncc2nc(-c3cn(C)c4ccccc34)c(=O)n(CCC#N)c2n1`, for which the Potency in [1] is 3.98 µM (active).

Take `O=c1c(CCc2ccccc2)nc2cnc(N3CCOCC3)nc2n1CCc1ccccc1`: in [5], the activation is -4.33% (inactive).

As for `COc1ccccc1CCn1c(=O)c(-c2cccc(Cl)c2)nc2cncnc21`, the activation in assay [5] was -1.79% (inactive).

Regarding `c1nc(NCCN2CCOCC2)c2cc(-c3ccoc3)ccc2n1`, in assay [1], the Potency is 2 µM (active).

For the molecule `CCNc1ncc2nc(-c3ccccc3)c(=O)n(CCOC)c2n1`, in assay [1], the Potency is 3.16 µM (active).
